Common to all, as to set-up: scale not given: direction of the effect not stated beside the values
Assay [1] has as its target Protein translocase subunit SecA (Escherichia coli (strain K12)) (UniProt P10408). The assay can be described thus: Assay to Identify E. coli SecA ATPase Inhibitors. Type of assay: functional. The note with it: 30 µM.
The target of assay [2] is T1, Ubiquitin-activating enzyme e1, putative (Leishmania donovani (strain BPK282A1)) (UniProt E9BSI1).
T1 sequence (whole entry): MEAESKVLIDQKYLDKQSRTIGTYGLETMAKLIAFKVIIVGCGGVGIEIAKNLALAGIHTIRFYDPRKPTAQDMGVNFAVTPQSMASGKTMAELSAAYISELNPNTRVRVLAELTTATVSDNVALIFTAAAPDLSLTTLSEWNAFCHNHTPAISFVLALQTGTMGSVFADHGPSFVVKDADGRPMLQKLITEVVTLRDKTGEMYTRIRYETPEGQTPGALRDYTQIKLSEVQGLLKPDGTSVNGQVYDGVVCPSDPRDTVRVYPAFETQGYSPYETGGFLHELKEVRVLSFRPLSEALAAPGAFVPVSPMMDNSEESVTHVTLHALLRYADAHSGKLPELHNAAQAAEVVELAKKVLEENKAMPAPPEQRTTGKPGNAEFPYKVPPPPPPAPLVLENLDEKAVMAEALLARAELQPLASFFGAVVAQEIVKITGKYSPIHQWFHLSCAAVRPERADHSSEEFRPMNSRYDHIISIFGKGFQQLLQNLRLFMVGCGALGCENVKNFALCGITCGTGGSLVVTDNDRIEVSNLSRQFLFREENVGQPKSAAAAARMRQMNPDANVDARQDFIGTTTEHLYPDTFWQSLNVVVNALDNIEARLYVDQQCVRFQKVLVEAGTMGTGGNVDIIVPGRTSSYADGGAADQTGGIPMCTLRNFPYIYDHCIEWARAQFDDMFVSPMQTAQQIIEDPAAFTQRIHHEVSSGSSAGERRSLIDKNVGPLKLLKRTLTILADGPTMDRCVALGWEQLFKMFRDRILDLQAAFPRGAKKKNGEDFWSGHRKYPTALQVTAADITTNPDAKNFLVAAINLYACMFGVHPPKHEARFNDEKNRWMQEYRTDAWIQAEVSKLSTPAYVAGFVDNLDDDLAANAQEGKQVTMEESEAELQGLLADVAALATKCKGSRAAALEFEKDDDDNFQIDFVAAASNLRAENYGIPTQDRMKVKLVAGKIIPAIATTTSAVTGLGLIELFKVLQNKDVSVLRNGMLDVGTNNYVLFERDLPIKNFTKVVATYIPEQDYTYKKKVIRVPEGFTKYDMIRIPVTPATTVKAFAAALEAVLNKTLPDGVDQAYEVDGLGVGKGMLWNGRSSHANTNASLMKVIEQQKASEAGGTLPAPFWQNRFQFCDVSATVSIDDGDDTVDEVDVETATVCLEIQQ
The assay can be described thus: Leishmania donovani Ubiquitin Activating Enzyme (LdE1). Type of assay: functional. The conditions noted are these: 30 µM.

Assay [3] concerns the target AMP-activated protein kinase, AMPK (Homo sapiens) (UniProt P54646+O43741+P54619+Q9UGJ0+Q9Y478+Q13131+Q9UGI9). The assay can be described thus: AMP-dependent Kinase enzyme assay. An in vitro enzyme assay that detects ADP turnover that is directly proportional to AMPK activity. This uses naive AMPK that is activated during the assay with MK-8722. It counts as functional. The conditions noted are these: 30 µM.

Assay [4] has as its target Sialic acid-binding Ig-like lectin 9 (Homo sapiens) (UniProt Q9Y336). The assay can be described thus: Hs-Siglec9 ALPHAscreen SOP 20170721. The note with it: 10 µM.
Assay [5] deals with Trypanosoma cruzi. Nature of the assay: Trypanosoma cruzi phosphomannomutase and mannose-1-phosphate guanylyltransferase assay. It counts as functional. The conditions noted are these: 10 µM.
For assay [6], the target named is T2, Arginase-2, mitochondrial (Homo sapiens) (UniProt P78540).
T2 sequence (whole entry): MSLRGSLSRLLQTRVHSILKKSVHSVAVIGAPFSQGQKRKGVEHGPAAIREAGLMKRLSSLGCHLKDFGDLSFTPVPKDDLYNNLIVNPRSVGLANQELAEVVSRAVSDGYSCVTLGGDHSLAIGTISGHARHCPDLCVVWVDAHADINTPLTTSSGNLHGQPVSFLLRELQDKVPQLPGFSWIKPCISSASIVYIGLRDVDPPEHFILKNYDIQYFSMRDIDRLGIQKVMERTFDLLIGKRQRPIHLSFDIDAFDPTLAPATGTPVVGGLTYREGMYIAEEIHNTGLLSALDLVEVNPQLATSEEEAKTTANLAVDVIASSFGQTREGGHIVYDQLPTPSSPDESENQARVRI
Nature of the assay: in vitro enzyme assay to detect the production of urea directly proportional to the activity of Arginase II. Also: in the data most compounds retested in dose-response had high values. Type of assay: functional. The conditions noted are these: 33.3 µM.

For assay [7], the target named is T3, Proteasome subunit beta (Trypanosoma cruzi) (UniProt O96673).
T3 sequence (whole entry): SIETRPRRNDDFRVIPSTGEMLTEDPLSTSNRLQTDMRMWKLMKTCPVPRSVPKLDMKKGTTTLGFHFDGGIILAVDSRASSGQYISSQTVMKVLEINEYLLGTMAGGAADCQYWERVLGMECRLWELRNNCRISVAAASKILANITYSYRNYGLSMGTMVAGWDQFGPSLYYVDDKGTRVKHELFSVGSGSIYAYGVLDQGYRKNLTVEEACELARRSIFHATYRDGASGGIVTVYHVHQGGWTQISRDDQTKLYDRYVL
The assay can be described thus: Trypanosoma cruzi proteasome chymotrypsin-like activity (TcProtChymo) assay. Also: in the data most compounds retested in dose-response had high values. The note with it: 9.37 µM. Type of assay: functional.

The species entered for assay [8] is Homo sapiens. Nature of the assay: To identify inhibition of the IFN signalling (Jak-Stat) pathway via expression of an eGFP reporter gene under the control of an IFN-stimulated response element (ISRE) containing MxA promoter. Type of assay: functional. The note with it: 30 µM. For orientation: A reporter such as luciferase makes a cellular process visible.
The target of assay [9] is T4, Tyrosyl-tRNA synthetase, putative (Trypanosoma cruzi (strain CL Brener)) (UniProt Q4DSP6).
T4 sequence (whole entry): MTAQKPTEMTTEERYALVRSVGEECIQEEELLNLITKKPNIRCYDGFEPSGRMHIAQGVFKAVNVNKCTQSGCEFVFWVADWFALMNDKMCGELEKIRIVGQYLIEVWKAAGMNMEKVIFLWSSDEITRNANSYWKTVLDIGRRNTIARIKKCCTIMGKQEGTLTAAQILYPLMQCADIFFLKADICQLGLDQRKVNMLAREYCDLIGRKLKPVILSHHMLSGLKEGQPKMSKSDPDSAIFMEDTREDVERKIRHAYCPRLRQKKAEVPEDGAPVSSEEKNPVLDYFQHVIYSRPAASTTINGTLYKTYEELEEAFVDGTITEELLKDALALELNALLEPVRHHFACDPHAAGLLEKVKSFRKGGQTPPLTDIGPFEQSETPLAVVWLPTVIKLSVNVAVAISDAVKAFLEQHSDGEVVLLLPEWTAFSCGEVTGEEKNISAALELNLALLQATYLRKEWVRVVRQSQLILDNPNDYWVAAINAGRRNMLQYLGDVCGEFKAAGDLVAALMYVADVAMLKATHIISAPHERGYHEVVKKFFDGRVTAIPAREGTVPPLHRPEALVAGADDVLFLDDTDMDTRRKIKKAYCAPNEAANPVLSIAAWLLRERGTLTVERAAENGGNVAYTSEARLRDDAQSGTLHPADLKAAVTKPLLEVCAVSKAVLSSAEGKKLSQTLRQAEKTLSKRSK
The assay can be described thus: Trypanosoma cruzi tyrosyl tRNA synthetase (TcYRS) _High Tyrosine SOP. Also: in the data most compounds retested in dose-response had high values. Type of assay: functional. The note with it: 30 µM.

Assay [10] deals with T4, Tyrosyl-tRNA synthetase, putative (Trypanosoma cruzi (strain CL Brener)). Nature of the assay: Trypanosoma cruzi tyrosyl tRNA synthetase (TcYRS) SOP. It counts as functional. The note with it: 30 µM.
The target of assay [11] is Chromo domain-containing protein 1 (Saccharomyces cerevisiae (strain ATCC 204508 / S288c) (Baker's yeast)) (UniProt P32657). The assay can be described thus: ScCHD-1 Enzyme Inhibition Assay. Also: in the data most compounds retested in dose-response had high values. It counts as functional. The conditions noted are these: 30 µM.
Chromo domain-containing protein 1 (Saccharomyces cerevisiae (strain ATCC 204508 / S288c) (Baker's yeast)), sequence (P32657 whole entry, the tested form may be a part): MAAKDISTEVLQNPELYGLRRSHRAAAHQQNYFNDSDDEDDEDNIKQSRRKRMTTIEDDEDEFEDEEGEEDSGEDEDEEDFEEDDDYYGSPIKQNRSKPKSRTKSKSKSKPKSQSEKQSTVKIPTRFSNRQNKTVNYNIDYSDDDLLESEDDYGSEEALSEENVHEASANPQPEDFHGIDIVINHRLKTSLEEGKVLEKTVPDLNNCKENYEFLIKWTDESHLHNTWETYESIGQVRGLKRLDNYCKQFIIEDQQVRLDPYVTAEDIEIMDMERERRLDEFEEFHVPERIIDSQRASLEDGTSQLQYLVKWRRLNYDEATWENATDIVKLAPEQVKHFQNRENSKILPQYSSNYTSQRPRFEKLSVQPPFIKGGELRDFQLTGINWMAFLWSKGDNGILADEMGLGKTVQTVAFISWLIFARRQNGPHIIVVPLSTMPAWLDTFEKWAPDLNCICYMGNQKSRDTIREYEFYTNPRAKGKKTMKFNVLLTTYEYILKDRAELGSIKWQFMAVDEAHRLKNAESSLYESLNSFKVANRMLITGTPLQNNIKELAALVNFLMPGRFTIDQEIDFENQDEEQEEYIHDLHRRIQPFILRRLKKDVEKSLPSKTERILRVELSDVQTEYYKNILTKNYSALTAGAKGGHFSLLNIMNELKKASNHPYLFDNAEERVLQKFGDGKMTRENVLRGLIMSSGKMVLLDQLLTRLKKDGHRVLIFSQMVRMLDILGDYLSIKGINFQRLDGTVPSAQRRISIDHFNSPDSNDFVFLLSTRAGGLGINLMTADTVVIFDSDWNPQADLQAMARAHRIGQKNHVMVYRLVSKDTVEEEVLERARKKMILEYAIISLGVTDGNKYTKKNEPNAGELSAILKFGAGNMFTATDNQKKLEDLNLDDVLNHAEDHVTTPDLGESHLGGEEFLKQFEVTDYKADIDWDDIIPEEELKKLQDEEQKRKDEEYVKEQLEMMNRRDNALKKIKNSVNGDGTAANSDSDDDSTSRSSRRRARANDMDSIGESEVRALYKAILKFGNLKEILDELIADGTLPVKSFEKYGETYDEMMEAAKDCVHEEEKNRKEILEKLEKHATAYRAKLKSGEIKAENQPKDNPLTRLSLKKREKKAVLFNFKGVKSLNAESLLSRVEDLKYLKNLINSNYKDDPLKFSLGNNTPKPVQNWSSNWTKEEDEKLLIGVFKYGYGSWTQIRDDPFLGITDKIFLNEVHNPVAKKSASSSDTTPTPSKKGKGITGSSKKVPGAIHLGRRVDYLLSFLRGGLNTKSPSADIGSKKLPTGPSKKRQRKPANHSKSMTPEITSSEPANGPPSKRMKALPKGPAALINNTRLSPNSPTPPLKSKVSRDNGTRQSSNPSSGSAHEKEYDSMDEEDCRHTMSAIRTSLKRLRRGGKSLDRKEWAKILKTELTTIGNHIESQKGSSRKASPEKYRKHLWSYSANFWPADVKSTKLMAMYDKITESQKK

For some assays here: Results with a measured potency or affinity are listed apart.

Protein translocase subunit SecA (Escherichia coli (strain K12)), sequence (P10408 whole entry): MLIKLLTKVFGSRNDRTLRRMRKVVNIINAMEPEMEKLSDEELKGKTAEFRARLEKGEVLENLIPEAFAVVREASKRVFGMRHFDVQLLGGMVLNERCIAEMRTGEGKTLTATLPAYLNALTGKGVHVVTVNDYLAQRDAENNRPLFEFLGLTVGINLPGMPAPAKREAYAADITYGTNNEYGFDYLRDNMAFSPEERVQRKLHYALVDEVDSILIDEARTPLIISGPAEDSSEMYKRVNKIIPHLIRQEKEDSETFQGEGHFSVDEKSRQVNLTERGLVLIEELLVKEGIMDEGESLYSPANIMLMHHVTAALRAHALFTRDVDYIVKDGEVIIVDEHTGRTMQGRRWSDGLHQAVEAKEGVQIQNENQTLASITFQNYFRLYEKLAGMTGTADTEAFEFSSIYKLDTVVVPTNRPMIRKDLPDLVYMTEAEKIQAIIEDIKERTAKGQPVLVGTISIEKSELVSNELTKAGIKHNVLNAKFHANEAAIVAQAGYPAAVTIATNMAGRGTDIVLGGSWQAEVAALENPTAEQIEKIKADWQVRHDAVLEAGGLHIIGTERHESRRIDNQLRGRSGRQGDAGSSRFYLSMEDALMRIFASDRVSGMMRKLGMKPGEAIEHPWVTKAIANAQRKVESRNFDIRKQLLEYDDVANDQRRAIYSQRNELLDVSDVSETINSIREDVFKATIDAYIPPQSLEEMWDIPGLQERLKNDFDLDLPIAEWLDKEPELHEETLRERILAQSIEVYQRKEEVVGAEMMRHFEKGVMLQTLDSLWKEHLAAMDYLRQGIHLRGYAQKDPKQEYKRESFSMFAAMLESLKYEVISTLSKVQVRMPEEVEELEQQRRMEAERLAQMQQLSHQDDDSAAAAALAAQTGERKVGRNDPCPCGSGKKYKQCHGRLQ
Sialic acid-binding Ig-like lectin 9 (Homo sapiens), sequence (Q9Y336 whole entry): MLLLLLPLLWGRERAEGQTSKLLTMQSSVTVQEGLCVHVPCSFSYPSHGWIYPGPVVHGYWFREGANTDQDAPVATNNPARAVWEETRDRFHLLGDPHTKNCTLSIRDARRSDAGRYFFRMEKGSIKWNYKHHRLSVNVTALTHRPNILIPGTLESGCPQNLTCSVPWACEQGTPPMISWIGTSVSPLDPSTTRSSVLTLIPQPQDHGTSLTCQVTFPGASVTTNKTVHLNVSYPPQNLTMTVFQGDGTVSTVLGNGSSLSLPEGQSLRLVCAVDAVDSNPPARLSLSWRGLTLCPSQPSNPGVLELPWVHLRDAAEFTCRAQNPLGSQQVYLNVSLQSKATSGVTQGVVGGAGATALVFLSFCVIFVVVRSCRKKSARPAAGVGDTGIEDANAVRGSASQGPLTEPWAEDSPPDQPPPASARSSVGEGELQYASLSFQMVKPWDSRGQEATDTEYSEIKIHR

Turning to `CN1CC(=O)N(c2ccccc2)CC12CCN(Cc1cccnc1)C2` (stereo not given), the Percent Effect in [1] was -2.77%; in assay [2], 0%; in [3], 0.129%; in [4], 2.38%; in [5], -0.397%; in assay [6] it was 2%. Besides, the Percent Effect in assay [7] is 5.74%; in assay [8] it was 3.56%; in assay [9] it was 4.17%; in assay [10] it was 1.24%; in assay [11], 5.73%.

Turning to `CCCC(=O)NCc1cc(Br)c(OC)c(OC)c1`, the Percent Effect in assay [1] is -2.9%; in assay [2] it was 8%; in assay [3], -3.19%; in [4], 14.4%; in assay [5] it was 6.72%; in assay [6], 15.6%. Further, the Percent Effect was 5.41% in assay [7]; 25.5% in [8]; 2.73% in assay [9]; 13.6% in assay [10]; -8.52% in assay [11].

With `CCOc1ccc(N(CC(=O)c2ccccc2)C2=NCCCCC2)cc1`, the Percent Effect in assay [1] was -1.17%; in assay [2], -10.5%; in assay [3], 6.97%; in assay [4] it was 2.61%; in assay [5], 3.21%; in assay [6], -2.37%. Also, the Percent Effect in assay [7] was 8.72%; in [8], -7.49%; in [9] it was -1.06%; in assay [10], -10.4%; in assay [11] it was 4.46%.

On to `CCN1CCCn2c(nc(CNC(=O)c3ccsc3)cc2=O)C1`, for which the Percent Effect in assay [1] was -4.67%; in assay [2], 13.5%; in [3], 7.54%; in assay [4] it was 3.9%; in assay [5] it was -0.0978%; in assay [6] it was 9.24%. The Percent Effect in assay [7] was 13.1%; in assay [8], -1.85%; in [9], 3.24%; in assay [10], 17.9%; in assay [11], -0.449%.

As to `CCCN1CCCn2nc(CNC(=O)CCc3scnc3C)cc2C1`, the Percent Effect in assay [1] was -2.71%; in [2], 20.8%; in assay [3], -13.3%; in assay [4], 19.9%; in [5] it was 3.98%; in [6], 8.39%. The Percent Effect in assay [7] was 16.7%; in assay [8] it was -7.34%; in [9], 5.26%; in assay [10], 17.9%; in assay [11], -7.37%.

For `Cc1ccc(C)c(OC2CCN(C(=O)c3ccc(O)nc3)CC2)c1`, the Percent Effect in [1] is -1.92%; in [2], 15.8%; in assay [3], -2.4%; in [4], 7.02%; in assay [5] it was 3.76%; in [6], 0.383%. Further, the Percent Effect was 17.5% in assay [7]; 10.8% in assay [8]; 8.33% in assay [9]; 21.9% in assay [10]; -11.2% in assay [11].

For the molecule `Cc1cc(C)nc(CCNC(=O)C(c2ccc(F)cc2)N(C)C)n1` (stereo not given), the Percent Effect in [1] was 6.75%; in [2], 11%; in [3], 8.61%; in assay [4], 2.2%; in [5], -9.13%; in assay [6] it was -31.9%. The Percent Effect in assay [7] was 3%; in [8] it was 48.8%; in assay [9], 1.04%; in [10] it was 6.17%; in [11], -6.29%.

As for `CC1CCc2nc(O)c(C(=O)NCCN(C)C)cc2C1` (stereo not given), the Percent Effect is -6.34% in [1]; 4% in assay [2]; -0.0231% in assay [3]; 6.09% in [4]; 1.38% in assay [5]; -6.51% in assay [6]. The Percent Effect in assay [7] was 14.8%; in assay [8], -2.83%; in assay [9], 1.06%; in [10], 2.56%; in assay [11], -5.39%.

Turning to `CC(=O)N1CCCN(c2nccc(-c3cn(C)nc3C)n2)CC1`, the Percent Effect was -5.23% in assay [1]; 5.33% in [2]; -0.173% in [3]; 25.5% in assay [4]; 0.682% in [5]; 0% in [6]. Moreover, the Percent Effect in assay [7] was 9.24%; in [8], -1.59%; in assay [9], 0.546%; in assay [10], 8.64%; in [11], -7.43%.

For the molecule `O=C1CC2(CCN(CC3CCOC3)CC2)CN1Cc1cc(F)cc(F)c1` (stereo not given), the Percent Effect in assay [1] is -5.41%; in assay [2] it was 12.5%; in [3], -5.76%; in [4] it was 26.3%; in assay [5], 4.37%; in assay [6], 16.3%. Also, the Percent Effect in [7] was 9.65%; in assay [8] it was -12.9%; in assay [9], 2.1%; in assay [10], 10.3%; in assay [11] it was -4.1%.

The values above are taken from ChEMBL document CHEMBL3988442, “University of Dundee, Small-Polar-MMV Screening Library” (2021).
